Values joined by “and” are separate entries in the source; they are usually repeats but may differ in a detail not shown here. Equal entries are not always repeated. This is part of a sample that, as a whole, favours compounds with a hit. Of some 79,000 tested, about 15% had one in any assay. A number with no mark means an inactive call. Active and inactive are the calls of the source. Cut-off read from the data, not from the text of the source: active = growth inhibition above about 70%; inactive = the rest.
Columns and labels:
[1] = NCI Yeast Anticancer Drug Screen. Data for the rad50 strain (AID 155);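 note: 0% = growth of vehicle-only cultures of the same strain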; settings: S. cerevisiae rad50 strain growth inhibition; at 50.0 µM; stronger effect = higher value
In short: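 Yeast carrying a defined DNA repair defect were exposed to test compounds, and growth was compared with vehicle-treated controls to give percent inhibition.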

[2] = NCI Yeast Anticancer Drug Screen. Data for the mec2-1 strain (AID 157); settings: S. cerevisiae mec2-1 strain, at 50.0 µM, stronger effect = higher value
In short: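 Yeast mec2-1 mutant treated with compound. Readout: growth inhibition vs vehicle controls.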

[3] = NCI Yeast Anticancer Drug Screen. Data for the sgs1 mgt1 strain (AID 161);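 note: 0% = growth of cultures given vehicle only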; settings: S. cerevisiae sgs1 mgt1 strain, at 50.0 µM, stronger effect = higher value
In short: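 Mutant yeast exposed to compound; growth scored against vehicle-only wells.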

[4] = NCI Yeast Anticancer Drug Screen. Data for the cln2 rad14 strain (AID 165);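 note: 0% = growth equal to vehicle treated cultures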; settings: S. cerevisiae cln2 rad14 strain, at 50.0 µM, stronger effect = higher value
In short: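 cln2 rad14 yeast strain; compound exposure; growth inhibition read vs vehicle controls.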

[5] = NCI Yeast Anticancer Drug Screen. Data for the bub3 strain (AID 167); settings: S. cerevisiae bub3 mutant strain, at 50.0 µM, stronger effect = higher value
In short: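 Compounds were applied to a genetically altered yeast strain carrying a cell-cycle control defect. Growth inhibition was scored against vehicle-treated controls.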

[6] = NCI Yeast Anticancer Drug Screen. Data for the mlh1 rad18 strain (AID 175); settings: S. cerevisiae mlh1 rad18 strain growth inhibition; at 50.0 µM; stronger effect = higher value
In short: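 Yeast w/ defined DNA-repair lesions; compound exposure; growth vs vehicle controls → % inhibition.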

| SMILES | growth inhibition [1] | growth inhibition [2] | growth inhibition [3] | growth inhibition [4] | growth inhibition [5] | growth inhibition [6] |
| --- | --- | --- | --- | --- | --- | --- |
| C[C@H]1C(=O)O[C@@H]2CCN3CC=C(COC(=O)[C@](C)(O)[C@@]1(C)O)[C@H]23 | -4.7% | -4.2% | 11.9% | -2.85% | -9.6% | -44.1% |
| CCS(=O)(=O)CCN1C(=O)CN=C(c2ccccc2F)c2cc(Cl)ccc21 | 27.6% | 6% | 20.8% | 12.4% | -0.7% | 16.4% |
| NS(=O)(=O)c1ccc([As](=O)(O)O)cc1 | -1.1% | -3.85% | 5% | -45.5% | 12.2% | -15.7% |
| [Cl][Pt][Cl].[NH-]NC(=O)c1ccncc1 | 8.65% | 5.8% | -3.55% | -17.1% | 2.35% | -2% |
| COc1cc(=O)oc(/C=C/C=C/C=C/C(C)=C\C2(C)OC(C)C(C)(O)C2O)c1C (configuration not stated) | 6.3% | -8.35% | 3.35% | -9.4% | -20.4% | -0.95% |
| CCCCCCCCCCCCCCCC[As]1c2ccccc2Nc2ccccc21 | 4.4% | 16.7% | 7.05% | 81.3% (active) | 7.45% | 28.5% |
| NC(CO)Cc1ccccc1 (configuration not stated) | -1.6% and 0.85% | 0.3% and -4% | -1.45% and -4.1% | -21.6% and 4.05% | 13.9% and 14.8% | 2.05% and -1.35% |
| ClCCCCl | 13.2% | -15.8% | -3.85% | -7.4% | 4.9% | -27.6% |
| Cc1cccc(C)c1CCl | -1.45% and 23.5% | -9.75% and -12.8% | -8.15% and -4.3% | 12.9% and -38.5% | 9.65% and -1.35% | 6.95% and 20.7% |
| O=C(O)CN(CCN(CC(=O)O)CC(=O)O)CC(=O)O.[Ni+2] | -29.2% | -23% | -11.5% | -15% | 0.4% | -19.9% |
| CCCCCCC(=O)O[C@H]1CC[C@H]2[C@@H]3CCC4C/C(=N/NC(=O)c5cccc6c(=O)c7ccccc7[nH]c56)C=C(C)[C@]4(C)[C@H]3CC[C@]12C (some centres not stated) | 3.1% | -0.85% | 16.6% | 24.7% | 8.45% | -55.3% |
| CC(=O)OC1(c2nccc3ccccc23)CCN(Cc2ccccc2)CC1 | 17.8% | 9.45% | 6.8% | -8.3% | 7.25% | 12% |
| CC(=O)CC1(OC(=O)C2C(C=C(C)C)C2(C)C)C(=O)Nc2ccccc21 (configuration not stated) | 40.5% | 16.4% | 18.6% | 8.85% | 23.1% | 39.5% |
| CCCCOS(C)(=O)=O | 19.6% | -13.8% | 22.4% | 5.8% | 21.4% | 29.4% |
| O=c1[nH]cc(CCl)c(=O)[nH]1 | 3.2% | -17.2% | 6.3% | 25.9% | 4.85% | -0.15% |
| C(=NC1CCCCC1)c1c[nH]c2ccccc12 | -24.9% | -39.6% | -5.05% | 4.7% | -27.5% | -17.8% |
| CC(Br)([N+](=O)[O-])[N+](=O)[O-] | 14.6% | 25.8% | 13.9% | 39.6% | 5.4% | 2.8% |
| CC(C)[C@](O)(C(=O)OCC1=CC[N+]2([O-])CC[C@@H](O)[C@@H]12)[C@H](C)O (some centres not stated) | -10.2% | -46.3% | 4.35% | -0.85% | -26.2% | -10.2% |
| CCCCOc1ccc([As](=O)(O)O)cc1 | -17.4% | -10.2% | 4.3% | -19.2% |  | 5.65% |
| CCOc1ccc(P2(=S)SP(=S)(c3ccc(OCC)cc3)S2)cc1 (configuration not stated) | -11.3% | -20.9% | -13.2% | 20% | 17.1% | -13.8% |

| SMILES | growth inhibition [1] | growth inhibition [2] | growth inhibition [3] | growth inhibition [4] | growth inhibition [5] | growth inhibition [6] |
| --- | --- | --- | --- | --- | --- | --- |
| Cc1ccc(OP(Oc2ccc(C)cc2)Oc2ccc(C)cc2)cc1 | 32.8% | 10.7% | -6.35% | -31.6% | 29.4% | 31.5% |
| N#CC(C#N)c1ccccc1 | 29.1% | 2.6% | 3.5% | -4.05% | 8.75% | 1.2% |
| CCC1CC[N-]CC1.CCC1CC[N-]CC1.[Cl][Pt+2][Cl] | -0.95% | 14.8% | 73% (active) | -42.5% | 18.1% | 48.8% |
| COC(=O)C1(C(=O)OC)Cc2ccc(C)cc2C2=C1C(=O)c1ccccc1C2=O | -25.8% | -10.2% | 5.5% | 7.55% | -3.4% | 7.85% |
| O=NO.O=NO.[NH-]C1CCCCC1[NH-].[Pd+2] (configuration not stated) | -11.2% | 13.1% | 15.2% | 21.2% | 9.05% | -0.3% |
| [Fe+5].[O-][Cl+3]([O-])([O-])O.[O-]c1ccccc1C=NCCN1CC1.[O-]c1ccccc1C=NCCN1CC1 | 1.8% | 16% | 30.1% | 0.3% | 37% | 22.2% |
| CC(=N\O)/C(C)=N/O.CC(=N\O)/C(C)=N/O.[Ni] | -5.1% | 3.6% | -7.35% | 0.95% |  | -10.9% |
| NC(CCCCCP(=O)(O)O)C(=O)O (configuration not stated) | -38.8% | -29.8% | -63.3% | -12.3% | -17.4% | -37.5% |
| COC(=O)c1ccccc1NP(=O)(O)Oc1ccccc1 (tested in a mixture with another compound) | 9.7% | -4.05% | 11.5% | -32.5% | -2.7% | -11.9% |
| NNC(=O)c1ccc(N)cc1 | -12.1% | -9.75% | -8.3% | 6.05% |  | 7.1% |
| CC(C)c1cccc(OC(=O)N(C)C=O)c1 | -8.1% | 12.7% | -12.8% | -46.4% | -21.4% | -1.5% |
| CCOC(=O)/C(=C\c1cccc(F)c1)[Se]c1ccccc1 | 29.4% | 7.15% | 21.9% | 8.3% | 46.8% | 36.6% |
| CCC(CC)CNC(=O)C(C)Br (configuration not stated) | 2.05% | 1.85% | -1.95% | 3.05% | 7.2% | -3.65% |
| c1ccc(CN2CCNCC2)cc1 | -8.35% | -14.4% | 1.9% | -14.1% | 4.9% | -9.7% |
| Cc1ccc(O)c(Cl)c1 | -1% | 5.4% | -19.4% | -11.7% | 0.15% | 38% |
| CC(C)([N+](=O)[O-])S(=O)O | -9.15% | -14.2% | -22% | -1.05% | -5.4% | -0.65% |
| CCCCOCN(COCCCC)C(C)Cc1ccccc1 (configuration not stated) | 11.7% | -3.3% | -12.5% | 11.1% | -2.25% | -21.8% |
| COC(=O)[C@H]1[C@@H](O)[C@@]2(O)c3c(OC)cc(OC)cc3O[C@@]2(c2ccc3c(c2)OCO3)[C@@H]1c1ccccc1 | 89% (active) | 92.5% (active) | 91% (active) | 90.2% (active) | 88.2% (active) | 92.2% (active) |
| O=NN(CCF)C(=O)NCCO | 1.9% | -7.3% | 7.75% | 12.4% | 1.75% | -32.2% |
| N[C@H]1C2C3CC4C5CC(C42)C1(c1ccccc1)C53 (some centres not stated) | -20.4% | -5.25% | -0.05% | -5.2% | -12% | -6% |
